PubChem BioAssay (NCATS)
Inconclusive results are not listed. Values without a mark were called inactive. Calls of active or inactive are those of the source. Calls come from the whole dose curve; as a rule, active = well fitted cell-killing curve with a large enough effect; inconclusive = small, poorly fitted or top-dose-only effect, or effect the other way; inactive = no such curve, though single readings can be large or run the other way.

Test: Quantitative High-Throughput drug screen in 47 multiple myeloma cell lines against the NCATS MIPE library collection: OCIMY5_PLB cell viability assay (AID 1918988); note: nearly all actives have a fitted effect of over 65% in size
Settings: OCI-MY5 myeloma viability, ATP luminescence, 48 h; series mostly up to 45.8 µM; viability, % of control: at the top concentration
From the text: PI: Beverly A. Mock Ph.D.
Laboratory of Cancer Biology and Genetics,
Center for Cancer Research, National Cancer Institute,
National Institute of Health, Bethesda, Maryland
Drug resistance and disease progression are common in multiple myeloma (MM) patients, underscoring the need for new therapeutic combinations. […] We hypothesized that effective combinations would reduce MYC expression and enhance p16 activity. […] These preclinical data identify potentially useful drug combinations for evaluation in drug-resistant MM and reveal potential mechanisms of combined drug sensitivity.
Described herein is the primary MIPE qHTS used to cherrypick compounds. Validated compounds were then further tested for potential synergistic activiy.
[1] Peat TJ, Gaikwad SM, Dubois W, Gyabaah-Kessie N, Zhang S, Gorjifard S, Phyo Z, Andres M, Hughitt VK, Simpson RM, Miller MA, Girvin AT, Taylor A, Williams D, D'Antonio N, Zhang Y, Rajagopalan A, Flietner E, Wilson K, Zhang X, Shinn P, Klumpp-Thomas C, McKnight C, Itkin Z, Chen L, Kazandijian D, Zhang J, Michalowski AM, Simmons JK, Keats J, Thomas CJ, Mock BA. Drug combinations identified by high-throughput screening promote cell cycle transition and upregulate Smad pathways in myeloma. Cancer Lett. 2023 Aug 1;568:216284. doi: 10.1016/j.canlet.2023.216284. Epub 2023 Jun 24. PMID: 37356470; PMCID: PMC10408729.
SEQUENCE No. (e.g., 1, 2, 3, etc.); […] (e.g., Cells, Incubation, Reagent, etc.); VALUE and DESCRIPTION.
1; Cells; 5 uL; white, solid bottom 1536-well Greiner assay plate.
2; Compounds; 23 nL; Kalypsis pin tool (Wako USA) equipped with a 1536-well pin head to transfer to the assay plates.
3; Incubation; 48 hours; 37C incubation.
4; Reagent;5uL; CellTiter Glo (Promega).
5; Detector; 425V; Luminescence; Viewlux PerkinElmer.
NOTES (numbers refer to Sequence numbers above)
1. The cell-based screening methods employed in this study were like those previously published. Briefly, the corresponding myeloma cell lines were screened in 1,536-well plates with 500 cells, 5-uL per well for inhibition of cell viability (assessed by measuring ATP levels with CellTiterGlo).
2. NCATS MIPE 4.0 library of approved and investigational drugs were added using the Kalypsis pin tool. Wells treated with DMSO only for 100% viability and media only for 0% viability were used as controls.
3. The assay plates were covered and incubated for 48 hours in a 37C, 5% CO2 incubator with controlled humidity.
4. After 48 hours, CellTilter-GloTM luminescent substrate mix (Promega) reagent was added to the assay plate and plates we incubated for 5 min at room temperature.
5. Signal was measured as median relative luminescence units on a ViewLux (PerkinElmer) multiplate reader.
[1] Heske CM, Davis MI, Baumgart JT, Wilson K, Gormally MV, Chen L, Zhang X, Ceribelli M, Duveau DY, Guha R, Ferrer M, Arnaldez FI, Ji J, Tran HL, Zhang Y, Mendoza A, Helman LJ, Thomas CJ. Matrix Screen Identifies Synergistic Combination of PARP Inhibitors and Nicotinamide Phosphoribosyltransferase (NAMPT) Inhibitors in Ewing Sarcoma. Clin Cancer Res. 2017 Dec 1;23(23):7301-7311. doi: 10.1158/1078-0432.CCR-17-1121. Epub 2017 Sep 12. PMID: 28899971; PMCID: PMC6636827.
Potency is the fitted concentration of half-maximal effect.

| Compound | Potency | viability, % of control |
| --- | --- | --- |
| Nc1ncnc2c1c(-c1cccc(OCc3ccccc3)c1)cn2C1CC(CN2CCC2)C1 (stereo not given) | 4.18 µM (active) |  |
| CN(C)CC[C@H](CSc1ccccc1)Nc1ccc(S(=O)(=O)NC(=O)c2ccc(N3CCN(Cc4ccccc4-c4ccc(Cl)cc4)CC3)cc2)cc1[N+](=O)[O-] | 0.0469 µM (active) |  |
| CC[C@@H]([C@H](C)O)n1ncn(-c2ccc(N3CCN(c4ccc(OCC5CO[C@@](Cn6cncn6)(c6ccc(F)cc6F)C5)cc4)CC3)cc2)c1=O (stereo not given in full) | 18.7 µM (active) |  |
| CCOC(=O)[C@H]1O[C@H]1C(=O)N[C@@H](CC(C)C)C(=O)NCCC(C)C | 29.6 µM (active) |  |
| CSc1cccc(Nc2ncc3cc(-c4c(Cl)cccc4Cl)c(=O)n(C)c3n2)c1 | 0.296 µM (active) |  |
| CCN(CC)CCCCNc1nc2cc(Cl)c(Cl)cc2nc1-c1ccc(-c2cccs2)s1 | 7.43 µM (active) |  |
| CC=C(C(=CC)c1ccc(O)cc1)c1ccc(O)cc1 | 16.6 µM (active) |  |
| O=C(O)CCNc1cc(N2CCc3ccccc3CC2)nc(-c2ccccn2)n1 | 23.5 µM (active) |  |
| C[C@H]1[C@H](O)O[C@@H]2O[C@@]3(C)CC[C@@H]4[C@H](C)CC[C@@H]1[C@@]24OO3 | 5.26 µM (active) |  |
| CN1CCC[C@H]1CCO[C@](C)(c1ccccc1)c1ccc(Cl)cc1 | 26.4 µM (active) |  |
| Cc1c(C(=O)Nc2ccc(N3C[C@@H](C)O[C@@H](C)C3)nc2)cccc1-c1ccc(OC(F)(F)F)cc1 | 20.9 µM (active) |  |
| N#CC(=C1Nc2ccccc2S1)c1ccnc(OCc2ccc(CN3CCOCC3)cc2)n1 | 8.33 µM (active) |  |
| Cc1cnc(-c2cc(N3CCN(C(=O)CCS(C)(=O)=O)CC3)ncc2Cl)c(C)c1 | 2.96 µM (active) |  |
| O=C(Nc1ccc(OC(F)(F)F)cc1)c1sccc1NCc1ccnc2ccccc12 | 2.96 µM (active) |  |
| COc1nccc(-c2c(-c3ccc(F)cc3)ncn2C2CCNCC2)n1 | 16.6 µM (active) |  |
| CCCCn1c(=O)n(Cc2ccccc2F)c(=O)c2[nH]c(Cc3ccc(NC(C)=O)cc3)nc21 | 11.8 µM (active) |  |
| O=C(Nc1ncc(SCCN2CCCC2)s1)[C@]1(c2ccc(S(=O)(=O)C3CC3)cc2)C[C@@H]1C1CCCCC1 | 14.8 µM (active) |  |
| CCCCCCCCCCCCCCCC(=O)O[C@H]1[C@@H](O)[C@@H](O)[C@@H]([C@H](NC(=O)[C@@H]2C[C@@H](CCC)CN2C)[C@H](C)Cl)O[C@@H]1SC |  | 141% |
| CN1CC(=O)NC1=NC(=O)Nc1cccc(Cl)c1 | 23.5 µM (active) |  |
| CCC[C@@H](NC(=O)[C@@H]1[C@H]2CCC[C@@H]2CN1C(=O)[C@@H](NC(=O)[C@@H](NC(=O)c1cnccn1)C1CCCCC1)C(C)(C)C)C(=O)C(=O)NC1CC1 | 16.6 µM (active) |  |

| Compound | Potency | viability, % of control |
| --- | --- | --- |
| CCCCN(CCCC)CC(O)c1cc(Cl)cc2c1-c1ccc(Cl)cc1C2=Cc1ccc(Cl)cc1 (stereo not given) | 10.5 µM (active) |  |
| Nc1[nH]nc2nnc(-c3c(-c4ccccc4)nn4ccccc34)cc12 | 20.9 µM (active) |  |
| Cn1cc(-c2ccc3nnc(Sc4ccc5ncccc5c4)n3n2)cn1 | 13.2 µM (active) |  |
| O[C@@H](COc1cccc2ncccc12)CN1CCN(C2c3ccccc3[C@@H]3[C@H](c4ccccc42)C3(F)F)CC1 (stereo not given in full) | 18.7 µM (active) |  |
| CC[C@H](C)n1cc(C)c2c(C(=O)NCc3c(C)cc(C)[nH]c3=O)cc(-c3ccc(N4CCNCC4)nc3)cc21 | 23.5 µM (active) |  |
| CCc1cccc(CC)c1NC(=O)N1Cc2[nH]nc(NC(=O)c3ccc(N4CCN(C)CC4)cc3)c2C1 | 1.66 µM (active) |  |
| C=CCc1cccc(C=NNC(=O)CN2CCN(Cc3ccccc3)CC2)c1O | 7.43 µM (active) |  |
| C[C@@H](NC(=O)c1ncnc(N)c1Cl)c1ncc(C(=O)Nc2cc(C(F)(F)F)c(Cl)cn2)s1 | 9.35 µM (active) |  |
| CC(O)=C(C#N)C(=O)Nc1ccc(C(F)(F)F)cc1 | 16.6 µM (active) |  |
| O=S(=O)(O)c1ccc2cc(N=Nc3cc(S(=O)(=O)O)c4cccnc4c3O)ccc2c1 | 9.35 µM (active) |  |
| C[C@@H]1O[C@@H](O[C@H]2CC[C@@]3(C)[C@H](CC[C@@H]4[C@H]3C[C@@H](O)[C@]3(C)[C@@H](C5=CC(=O)OC5)CC[C@]43O)C2)C[C@H](O)[C@@H]1O[C@H]1C[C@H](O)[C@H](O[C@H]2C[C@H](O)[C@@H](O)[C@@H](C)O2)[C@H](C)O1 (stereo in doubt) | 0.136 µM (active) |  |
| COc1cc(CNC(=O)CCCCC=CC(C)C)ccc1O |  | 137% |
| O=C(c1ccc(C=Cc2n[nH]c3ccccc23)cc1)N1CCNCC1 | 14.8 µM (active) |  |
| CCOC(=O)N1c2ccc(C(F)(F)F)cc2[C@@H](N(Cc2cc(C(F)(F)F)cc(C(F)(F)F)c2)C(=O)OC)C[C@H]1CC | 4.69 µM (active) |  |
| C[C@@]1(C(=O)Nc2ccc(F)nc2)CCCN1c1nc(Nc2cc(C3CC3)[nH]n2)c2cccn2n1 | 0.118 µM (active) |  |
| CNC1CCC(N(Cc2cccc(-c3ccncc3)c2)C(=O)c2sc3ccccc3c2Cl)CC1 (stereo not given) | 18.7 µM (active) |  |
| COc1ccc(-c2ccc3ncc4c(c3c2)n(-c2ccc(N3CCNCC3)c(C(F)(F)F)c2)c(=O)n4C)cn1 | 0.0469 µM (active) |  |
| CCCCOCCOc1nc(-c2ccc(C(=O)O)c(F)c2)sc1C | 14.8 µM (active) |  |
| COc1cc([C@H]2Oc3cc([C@H]4Oc5cc(O)cc(O)c5C(=O)[C@H]4O)ccc3O[C@H]2CO)ccc1O | 10.5 µM (active) |  |
| CC(C)(O)CC(=O)NCCn1ccc2ncnc(Nc3ccc(Oc4cccc(C(F)(F)F)c4)c(Cl)c3)c21 | 1.18 µM (active) |  |
